Source: PubChem (National Center for Advancing Translational Sciences (NCATS))
HPGD block: qHTS Assay for Inhibitors of HPGD (15-Hydroxyprostaglandin Dehydrogenase) | 15-hydroxyprostaglandin dehydrogenase [NAD(+)] (Homo sapiens), P15428 | purified HPGD, NADH fluorescence kinetic, PGE2 substrate | Potency, µM, usual class: inhibitors | actives 4.3% (n = 150,000) | AID 894, 2007; active = well fitted inhibition curve with a large enough effect, not every such curve was filed as active; inconclusive = small, poorly fitted or top-dose-only effect, or another doubt; inactive = no such curve, though single readings can be large or run the other way
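NADH formation kinetics: reaction with 30 uM PGE2 and 1 mM NAD+ (final), 20 nM enzyme, Tris-HCl pH 8 with Tween 20, after 15 min compound preincubation at room temperature. Fluorescence change, last versus first of five reads.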
NPSR antag: qHTS Assay for Antagonists of the Neuropeptide S Receptor: cAMP Signal Transduction; Q6W5P4; CHO-NPSR cells, cAMP TR-FRET, antagonist mode; Potency, µM (doses to about 38.3 µM), usual class: inhibitors; actives 1% (n = 220,000); AID 1461, 2008; also: nearly all actives have a fitted effect of over 50% in size
IMPase cell inh: qHTS Assay for Identifying the Cell-Membrane Permeable IMPase Inhibitors. Inositol monophosphatase 1 (Rattus norvegicus), P97697. CHO-M1 cells, IP1 accumulation, HTRF TR-FRET ratio. inhibition (IP1 accumulation), % at 46.1 µM. 120,000 tested, under 10 active. AID 901, 2007; active = well fitted curve in the direction sought with a large enough effect in the signal ratio, not every such curve was filed as active; inconclusive = small, poorly fitted or top-dose-only effect, or a change in a side signal; inactive = no such curve, though single readings can be large or run the other way; the % refers to the signal ratio;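 also: cells stimulated with carbachol in lithium chloride buffer; higher means more IMPase inhibition seen as more IP1 and lower FRET ratio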
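CHO-M1, 2000 cells/well, cultured 16–30 h; cpd up to 46 uM; carbachol (50 uM solution, stimulation buffer w/ 50 mM LiCl, pH 7.4), 30 min 37C; IP-One TR-FRET, 10 min RT; Ex 320/Em 665, 620; Hill-fit AC50.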
IMPase Li cell: qHTS Assay for Identifying the Cell-Membrane Permeable IMPase Inhibitors: Potentiation with Lithium | CHO-M1 cells, IP1 TR-FRET (IP-One), carbachol + lithium | Potency, µM (doses to about 59.4 µM), most hits filed as inhibitors | actives 0.35% (n = 210,000);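 also: IP1 builds up when IMPase is blocked and the TR-FRET signal falls; nearly all actives have a fitted effect of over 50% in size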
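Lithium-sensitised IP1 accumulation assay; M1-expressing CHO cells treated 30 min at 37C with compound. Competitive antibody detection by time-resolved FRET followed a 10 min room-temperature lysis step.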
ALDH1A1 inh: qHTS Assay for Inhibitors of Aldehyde Dehydrogenase 1 (ALDH1A1). Aldehyde dehydrogenase 1A1 (Homo sapiens), P00352. Purified ALDH1A1, NADH fluorescence, propionaldehyde substrate. Potency, µM (doses to about 75.3 µM), actives largely listed as inhibitors. actives 7.3% (n = 220,000). AID 1030, 2008; active = well fitted inhibition curve with a large enough effect, not every such curve was filed as active; inconclusive = small, poorly fitted or top-dose-only effect, or another doubt; inactive = no such curve, though single readings can be large or run the other way
Target sequence (P00352 whole entry, looked up): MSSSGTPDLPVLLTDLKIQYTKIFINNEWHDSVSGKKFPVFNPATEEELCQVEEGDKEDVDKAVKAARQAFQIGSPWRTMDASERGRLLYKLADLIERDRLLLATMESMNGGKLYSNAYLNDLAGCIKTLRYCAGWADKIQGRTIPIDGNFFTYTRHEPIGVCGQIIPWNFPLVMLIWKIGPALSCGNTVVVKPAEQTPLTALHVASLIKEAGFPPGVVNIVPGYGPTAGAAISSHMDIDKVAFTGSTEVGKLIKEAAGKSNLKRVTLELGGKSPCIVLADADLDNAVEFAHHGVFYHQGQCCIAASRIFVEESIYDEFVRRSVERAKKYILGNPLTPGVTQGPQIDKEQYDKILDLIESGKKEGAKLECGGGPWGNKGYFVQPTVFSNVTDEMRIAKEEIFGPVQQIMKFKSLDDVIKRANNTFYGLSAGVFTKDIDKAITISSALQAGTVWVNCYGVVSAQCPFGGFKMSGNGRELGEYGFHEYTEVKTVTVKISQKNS
PNC inhibitor: High Content Assay for Compounds that inhibit the Assembly of the Perinucleolar Compartment. PC3M PTB-GFP, PNC prevalence imaging, 16 h; hits give low values. activity change (PNC), negative = inhibition, % at 10 µM. actives 3.1% (n = 140,000);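 active = readout at or below -70, meaning at least 70% loss of cells showing the perinucleolar compartment, a nuclear body marking cancer cells; inconclusive = readout between -30 and a set limit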
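PC3M cells stably expressing PTB-GFP, 750–1000 cells/well, treated 16 h at 37 °C with compound (23 nl of library stock), in duplicate. After paraformaldehyde fixation and Hoechst stain, imaged at 20x; PNC prevalence scored by image analysis.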
Numbers stand for hits; [ ] = remark or other dose. Rows were chosen to be rich in hits. Some 11% of all compounds tested hit in one or more screens of this group. Unless noted, calls follow the shape of the dose curve; as a rule, active = well fitted curve in the direction sought with a large enough effect; inconclusive = small, poorly fitted or top-dose-only effect, or another doubt; inactive = no such curve, though single readings can be large; an effect the other way counts as inactive or inconclusive.

Screening COc1ccc(CN(N=O)C2CC(=O)N(c3ccc(OC)cc3)C2=O)cc1 (configuration not stated) returned NPSR antag inactive.
Cc1ccc(N2C(=O)C3C4C=CC(CNC(=S)N5CCN(c6ccccc6)CC5)(O4)C3C2=O)cc1 (configuration not stated) was read as NPSR antag inactive, IMPase Li cell inconclusive and ALDH1A1 inh 0.63µM.
CC(C)OC(=O)c1ccc(NC(=O)Cn2c(-c3nonc3N)nc3ccccc32)cc1 was read as HPGD block inactive, NPSR antag inactive, IMPase cell inh inactive, IMPase Li cell inactive, ALDH1A1 inh 22.4µM and PNC inhibitor inactive.
`Nc1nc(SCC(=O)c2ccc(Oc3ccccc3)cc2)n[nH]1` gave HPGD block inactive, NPSR antag inactive, IMPase cell inh inactive, IMPase Li cell inactive, ALDH1A1 inh 14µM and PNC inhibitor inconclusive.
Screening S=C1NC2=C(C(c3ccc(Br)cc3)N1)N1CCC2CC1 (configuration not stated) returned HPGD block inactive, NPSR antag inactive, IMPase cell inh inactive, IMPase Li cell inactive, ALDH1A1 inh inactive and PNC inhibitor inactive.
CCCn1c(SCC(=O)Nc2cccc(NC(C)=O)c2)nnc1C(C)C was read as HPGD block inactive, NPSR antag inactive, IMPase cell inh inactive, IMPase Li cell inactive, ALDH1A1 inh inactive and PNC inhibitor inactive.
For COC(=O)c1ccc(C(NC(=O)OCc2ccccc2)/C(=C/[C@@H](C)C(=O)NCc2ccccc2)c2cccnc2)cc1 (some centres not stated) the results were HPGD block inactive, IMPase Li cell inactive and ALDH1A1 inh inactive.
For CCc1ccc(N(C)S(=O)(=O)c2ccc3[nH]cc(C(=O)NCCN4CCOCC4)c(=O)c3c2)cc1 the results were HPGD block inconclusive, NPSR antag inactive, IMPase cell inh inactive, IMPase Li cell inactive, ALDH1A1 inh 22.4µM and PNC inhibitor inactive.
For Cc1ccc(CN=C2Nc3ccccc3CS2)cc1 the results were HPGD block inactive, NPSR antag inactive, IMPase cell inh inactive, IMPase Li cell inactive, ALDH1A1 inh inactive and PNC inhibitor inconclusive.
`CCC(Sc1nnnn1-c1ccccc1)C(=O)Nc1nc2ccccc2s1` (configuration not stated) gave HPGD block inactive, NPSR antag inactive, IMPase cell inh inactive, IMPase Li cell inactive, ALDH1A1 inh inconclusive and PNC inhibitor -100.
`CSc1nc(N)c2ncn([C@@H]3O[C@H](COP(=O)(O)OP(=O)(O)O)[C@H](O)[C@H]3O)c2n1` gave HPGD block inactive, NPSR antag inconclusive, IMPase Li cell inactive and ALDH1A1 inh inactive.
For Cc1cc(C(=O)OCC(=O)c2ccc3c(c2)OCCO3)c(C)o1 the results were HPGD block 20µM, NPSR antag inactive, IMPase cell inh inactive, IMPase Li cell inactive, ALDH1A1 inh inconclusive and PNC inhibitor inconclusive.
For O=C(NCc1ccco1)c1sc2cc(F)ccc2c1Cl the results were HPGD block 25µM, NPSR antag inactive, IMPase cell inh inactive[0.0738 µM], IMPase Li cell inactive, ALDH1A1 inh inactive and PNC inhibitor inactive.
Screening O=C(NCCCNc1ccc([N+](=O)[O-])cc1)C(F)(F)F returned HPGD block 20µM, NPSR antag inactive, IMPase Li cell inactive, ALDH1A1 inh inconclusive and PNC inhibitor inactive.
`O=C(NC1CCCCC1)C1CCN(S(=O)(=O)c2cccc3nsnc23)CC1` gave HPGD block inactive, NPSR antag inactive, IMPase cell inh inactive, IMPase Li cell inactive, ALDH1A1 inh inactive and PNC inhibitor inactive.
O=C(O)/C=C\C(=O)Nc1ccc(N2CCN(c3ccc(Cl)cc3)CC2)cc1 was read as NPSR antag inactive, IMPase Li cell inactive and ALDH1A1 inh 11.2µM.
CN(C(=O)c1ccc(=O)[nH]c1)C1(C(=O)NC2CCCCC2)CCCCC1 was read as NPSR antag inactive, IMPase cell inh inactive, ALDH1A1 inh inconclusive and PNC inhibitor inactive.
